Experiment [1] is described as follows: antimalarial activity against Dd2 strain (AID 2302;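 active = growth inhibition above 50% at the single 2 µM test dose, taken to imply half-maximal potency below 2 µM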;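 note: 0% = DMSO untreated growth and 100% = chloroquine plus artemisinin killed control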). As to conditions: P. falciparum Dd2 in RBCs, LDH growth readout, 72 h; at 2 µM; stronger effect = higher value.
A short description of experiment [2]: human hepatoma cell viability loss – ATP luminescence, cytotoxicity control for P. falciparum antimalarial project, primary screen (AID 2303;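 active = inhibition above 50%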;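 note: 0% = DMSO wells and 100% = digitonin-killed cells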). The settings on record: HepG2 viability, 24-48 h, at 10 µM, stronger effect = higher value.
In experiment [3] the target is L-lactate dehydrogenase (Plasmodium falciparum (isolate CDC / Honduras)) (UniProt Q27743). In words: PfLDH activity inhibition – cell lysate, 3D7 strain, counter-screen for P. falciparum growth inhibition project (AID 2304).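 Note: 0% = vehicle and 100% = reference inhibitor.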 As to conditions: P. falciparum 3D7 crude extract, LDH APAD/NBT absorbance; at 2 µM; stronger effect = higher value.
Sequence of L-lactate dehydrogenase (Plasmodium falciparum (isolate CDC / Honduras)) (Q27743 whole entry, looked up): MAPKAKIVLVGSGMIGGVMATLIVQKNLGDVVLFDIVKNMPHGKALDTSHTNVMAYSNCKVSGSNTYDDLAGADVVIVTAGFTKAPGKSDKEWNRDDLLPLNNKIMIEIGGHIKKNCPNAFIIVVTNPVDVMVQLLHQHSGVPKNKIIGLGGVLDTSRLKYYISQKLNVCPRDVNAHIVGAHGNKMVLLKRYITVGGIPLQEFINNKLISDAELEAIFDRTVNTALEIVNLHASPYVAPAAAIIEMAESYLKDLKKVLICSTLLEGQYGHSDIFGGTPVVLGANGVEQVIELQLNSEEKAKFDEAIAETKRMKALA
Experiment [4] is described as follows: inhibition of 3D7 malaria parasite growth – strain 3D7 (AID 2306).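 Note: 0% = DMSO wells and 100% = chloroquine plus artemisinin control wells.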 The settings on record: P. falciparum 3D7 erythrocytic growth, LDH absorbance, 72 h; at 2 µM; stronger effect = higher value.
Experiment [5] deals with Calcium-dependent protein kinase 1 (Plasmodium falciparum (isolate 3D7)) (UniProt P62344). In words: PfCDPK1 kinase inhibitors, biochemical, TCAMS library (AID 1159585; cut-off not given, nearly all actives have IC50 up to about 0.98 µM;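 note: inhibitors leave more ATP so luminescence rises with inhibition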). As to conditions: recombinant PfCDPK1, Kinase-Glo ATP depletion luminescence.
Sequence of Calcium-dependent protein kinase 1 (Plasmodium falciparum (isolate 3D7)) (P62344 whole entry, looked up): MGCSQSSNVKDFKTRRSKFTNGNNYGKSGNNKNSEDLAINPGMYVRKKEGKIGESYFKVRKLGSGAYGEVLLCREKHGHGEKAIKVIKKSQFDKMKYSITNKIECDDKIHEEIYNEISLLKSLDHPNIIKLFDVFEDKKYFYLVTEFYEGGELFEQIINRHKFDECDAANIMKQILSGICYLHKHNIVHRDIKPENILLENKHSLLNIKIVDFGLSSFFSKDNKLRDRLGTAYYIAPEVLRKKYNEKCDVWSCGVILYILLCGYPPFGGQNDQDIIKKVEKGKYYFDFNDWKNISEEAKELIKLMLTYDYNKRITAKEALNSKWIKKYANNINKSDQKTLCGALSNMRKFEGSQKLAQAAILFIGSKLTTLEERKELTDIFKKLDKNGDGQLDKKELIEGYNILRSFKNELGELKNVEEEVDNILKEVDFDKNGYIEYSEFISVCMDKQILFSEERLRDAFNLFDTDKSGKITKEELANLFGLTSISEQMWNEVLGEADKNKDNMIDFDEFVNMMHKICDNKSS
Experiment [6] concerns the target Plasmodium falciparum protein kinase 6 (PK6, PF3D7_1337100) (UniProt Q8IDW1). In words: PfPK6 kinase inhibitors, biochemical, TCAMS library (AID 1159586). As to conditions: recombinant PfPK6, Kinase-Glo ATP depletion luminescence.
Experiment [7] deals with Protein kinase 7 (PK7), Plasmodium falciparum 3D7 (PF3D7_0213400) (UniProt Q7YTF7). In words: inhibition of Plasmodium PK7 catalytic activity – biochemical, TCAMS antimalarial set, Kinase-Glo luminescence (AID 1159587). As to conditions: recombinant PfPK7, Kinase-Glo ATP depletion luminescence.
Sequence of Protein kinase 7 (PK7), Plasmodium falciparum 3D7 (PF3D7_0213400) (Q7YTF7 1-343): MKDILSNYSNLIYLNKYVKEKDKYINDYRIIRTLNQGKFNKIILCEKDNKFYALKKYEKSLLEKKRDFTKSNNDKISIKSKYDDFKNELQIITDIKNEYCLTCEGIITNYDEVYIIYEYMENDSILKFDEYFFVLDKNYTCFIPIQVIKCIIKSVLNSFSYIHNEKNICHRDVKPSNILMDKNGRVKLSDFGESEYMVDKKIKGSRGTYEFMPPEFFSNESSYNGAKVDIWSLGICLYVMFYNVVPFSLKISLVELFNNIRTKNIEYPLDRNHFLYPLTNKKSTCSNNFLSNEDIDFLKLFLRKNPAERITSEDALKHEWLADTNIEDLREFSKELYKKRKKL
The target of experiment [8] is Calcium-dependent protein kinase 4 (Plasmodium falciparum (isolate 3D7)) (UniProt Q8IBS5). In words: PfCDPK4 kinase inhibitors, biochemical, TCAMS library (AID 1159588; cut-off not given, nearly all actives have IC50 up to about 0.91 µM). The settings on record: recombinant PfCDPK4, Kinase-Glo ATP depletion luminescence.
Sequence of Calcium-dependent protein kinase 4 (Plasmodium falciparum (isolate 3D7)) (Q8IBS5 whole entry, looked up): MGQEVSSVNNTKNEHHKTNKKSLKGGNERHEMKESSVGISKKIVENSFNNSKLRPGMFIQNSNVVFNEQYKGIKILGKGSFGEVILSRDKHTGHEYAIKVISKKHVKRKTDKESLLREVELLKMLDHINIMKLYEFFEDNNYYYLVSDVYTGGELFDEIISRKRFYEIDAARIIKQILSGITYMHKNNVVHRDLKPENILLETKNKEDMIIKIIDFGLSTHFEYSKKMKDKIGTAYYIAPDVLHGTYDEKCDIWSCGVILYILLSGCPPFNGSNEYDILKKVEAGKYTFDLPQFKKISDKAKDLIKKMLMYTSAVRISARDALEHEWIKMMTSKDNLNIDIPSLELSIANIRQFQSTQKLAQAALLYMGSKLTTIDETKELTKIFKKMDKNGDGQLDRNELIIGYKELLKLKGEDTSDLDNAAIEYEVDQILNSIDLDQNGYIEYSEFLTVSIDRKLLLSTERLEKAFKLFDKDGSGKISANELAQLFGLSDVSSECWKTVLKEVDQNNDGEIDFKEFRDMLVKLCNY

Molecules are shown by their SMILES. Where “and” joins values, the source holds several entries; their conditions need not be identical. Equal entries are not always repeated. For part of these data: Measured potencies and affinities stand elsewhere. Some structures have more than one record in an assay (separate samples or runs), and their calls can disagree. Calls of active or inactive are those of the source. Unless noted, the rule behind the calls is not given here.

Sequence of Plasmodium falciparum protein kinase 6 (PK6, PF3D7_1337100) (Q8IDW1 1-305): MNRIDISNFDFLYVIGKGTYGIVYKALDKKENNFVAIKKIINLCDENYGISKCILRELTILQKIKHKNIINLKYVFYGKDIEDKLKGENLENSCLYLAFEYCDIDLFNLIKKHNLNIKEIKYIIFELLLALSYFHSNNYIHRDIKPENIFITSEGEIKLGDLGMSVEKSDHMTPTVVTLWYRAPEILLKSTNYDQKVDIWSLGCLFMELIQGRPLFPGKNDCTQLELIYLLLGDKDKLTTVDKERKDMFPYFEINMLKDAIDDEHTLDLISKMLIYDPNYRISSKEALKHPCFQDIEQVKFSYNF

On to `COC(=O)c1ccc(CC(C)NCC(O)c2ccc(F)c(Cl)c2)cc1` (centres undefined), for which the growth inhibition in experiment [1] is 78% (active); in experiment [4], 98% (active). Moreover, the inhibition in experiment [2] was -4% (inactive); in experiment [3], -7% (inactive). The result in experiment [5], in experiment [6], in experiment [7] and in experiment [8] was inactive.
`O=C(C=C1c2ccccc2-c2ccccc21)NC1CCC(CN2CCC(c3c[nH]c4ccccc34)CC2)CC1` (centres undefined): the growth inhibition in experiment [1] was 64% (active) and 67% (active); in experiment [4], 102% (active) and 99% (active). The inhibition in experiment [2] was 21% (inactive) and 54% (active); in experiment [3], 4% (inactive) and 1% (inactive). The outcome in experiment [5], in experiment [6], in experiment [7] and in experiment [8] was inactive.
Consider `CC(C)NC(=O)Cn1cc(C2CCN(CC3CCN(C(=O)/C=C/c4ccc(Cl)c(Cl)c4)CC3)CC2)c2ccccc21`, for which the growth inhibition in experiment [1] is 55% (active); in experiment [4], 97% (active). Further, the inhibition in experiment [2] is 31% (inactive); in experiment [3], -2% (inactive). For the same compound, the result in experiment [5], in experiment [6], in experiment [7] and in experiment [8] was inactive.
Turning to `CN(c1cc(NC(=O)c2cccs2)ccn1)C1CCN(Cc2ccccc2)CC1`, the values for the growth inhibition in experiment [1] and in experiment [4] were 87% (active) and 92% (active), respectively. In addition, the results for the inhibition in experiment [2] and in experiment [3] were -2% (inactive) and -1% (inactive), respectively. Further, the outcome in experiment [5], in experiment [6], in experiment [7] and in experiment [8] was inactive.
As for `C1=C(c2c[nH]c3ccccc23)CCN(Cc2ccccc2)C1`, the values for the growth inhibition in experiment [1] and in experiment [4] were 80% (active) and 91% (active), respectively. Besides, the inhibition in experiment [2] was 22% (inactive); in experiment [3] it was -1% (inactive). In addition, the outcome in experiment [5], in experiment [6], in experiment [7] and in experiment [8] was inactive.
As for `O=C(CCCCCc1ccccc1)NC1CCC(CN2CCC(c3c[nH]c4ccccc34)CC2)CC1` (centres undefined), the results for the growth inhibition in experiment [1] and in experiment [4] were 5% (inactive) and 86% (active), respectively. The inhibition in experiment [2] was 34% (inactive); in experiment [3], -3% (inactive). The outcome in experiment [5], in experiment [6], in experiment [7] and in experiment [8] was inactive.
As for `CNCCCN(C)C(=O)Oc1c(Br)c(C)nc(C)c1-c1ccc(Oc2ccc(OC(F)(F)F)cc2)cc1`, the growth inhibition in experiment [1] and in experiment [4] was 96% (active) in each case. The inhibition in experiment [2] is 17% (inactive); in experiment [3], 3% (inactive). In addition, the result in experiment [5], in experiment [6], in experiment [7] and in experiment [8] was inactive.
In the case of `CN(C)CCCn1cc(C(=O)OC2C[C@H]3CC[C@@H](C2)N3C)c2cc(-c3ccccc3)ccc21` (some centres undefined), the growth inhibition is 96% (active) in experiment [1] and 97% (active) in experiment [4]. Moreover, the values for the inhibition in experiment [2] and in experiment [3] were 97% (active) and 0% (inactive), respectively. Further, the outcome in experiment [5], in experiment [6], in experiment [7] and in experiment [8] was inactive.
Turning to `O=C(C=Cc1ccccc1O)N1CCC(CN2CCC(c3c[nH]c4ccccc34)CC2)CC1`, the growth inhibition was 43% (inactive) in experiment [1] and 98% (active) in experiment [4]. For the same compound, the inhibition in experiment [2] was 27% (inactive); in experiment [3] it was -1% (inactive). Also, the outcome in experiment [5], in experiment [6], in experiment [7] and in experiment [8] was inactive.
For the compound `CSc1nccc(-c2ccc(S(=O)(=O)NC3CCC(CN4CCC(c5c[nH]c6ccccc56)CC4)CC3)s2)n1` (centres undefined), the growth inhibition is 67% (active) and 33% (inactive) in experiment [1]; 101% (active) in experiment [4]. Further, the inhibition in experiment [2] was 36% (inactive) and 61% (active); in experiment [3] it was -1% (inactive) and 4% (inactive). Moreover, the outcome in experiment [5], in experiment [6], in experiment [7] and in experiment [8] was inactive.
On to `O=C(CCc1ccco1)NC1CCN(CC2(c3ccc(Cl)cc3)CCC2)CC1`, for which the growth inhibition is 67% (active) in experiment [1] and 99% (active) in experiment [4]. The results for the inhibition in experiment [2] and in experiment [3] were -12% (inactive) and -2% (inactive), respectively. For the same compound, the outcome in experiment [5], in experiment [6], in experiment [7] and in experiment [8] was inactive.
For the compound `CN1CCC(N(C)c2nccc(N3CCN(Cc4cncn4Cc4ccccc4)CC3)n2)CC1`, the growth inhibition in experiment [1] and in experiment [4] was 100% (active) throughout. The inhibition in experiment [2] was 15% (inactive); in experiment [3], 3% (inactive). Also, the outcome in experiment [5], in experiment [6], in experiment [7] and in experiment [8] was inactive.
For `CC[C@H]1CN2CC[C@@H]1C[C@H]2[C@H](O)c1cc(N2CCC(O)(c3ccc(Cl)cc3)CC2)nc2ccc(OC)cc12`, the growth inhibition in experiment [1] was 98% (active); in experiment [4], 101% (active). Also, the inhibition in experiment [2] was 21% (inactive); in experiment [3] it was -8% (inactive). The result in experiment [5], in experiment [6], in experiment [7] and in experiment [8] was inactive.
For `CC[C@H]1C[N+]2([O-])CC[C@@H]1C[C@H]2[C@H](O)c1cc(-c2ccccc2)nc2ccc(OC)cc12`, the growth inhibition in experiment [1] is 97% (active); in experiment [4] it was 99% (active). Further, the figures for the inhibition in experiment [2] and in experiment [3] were -11% (inactive) and 0% (inactive), respectively. For the same compound, the outcome in experiment [5], in experiment [6], in experiment [7] and in experiment [8] was inactive.
With `CCCCCCCc1cc(O)c2c(c1)OC(C)(C)c1ccncc1-2`, the growth inhibition in experiment [1] is 52% (active); in experiment [4], 95% (active). Further, the inhibition in experiment [2] is -7% (inactive); in experiment [3] it was 0% (inactive). The result in experiment [5], in experiment [6], in experiment [7] and in experiment [8] was inactive.
On to `CN(C)CCc1c[nH]c2ccc(C(=O)Nc3ccc(-c4ccncc4)cc3)cc12`, for which the values for the growth inhibition in experiment [1] and in experiment [4] were 46% (inactive) and 99% (active), respectively. The inhibition in experiment [2] was 23% (inactive); in experiment [3], -7% (inactive). Besides, the result in experiment [5], in experiment [6], in experiment [7] and in experiment [8] was inactive.
On to `COCCNCc1ccc(-c2cccc(CN(C(=O)CCC3CCCC3)C3CCN(Cc4ccccc4)CC3)c2)cc1`, for which the growth inhibition in experiment [1] was 86% (active); in experiment [4] it was 91% (active). Further, the results for the inhibition in experiment [2] and in experiment [3] were 50% (active) and -2% (inactive), respectively. For the same compound, the result in experiment [5], in experiment [6], in experiment [7] and in experiment [8] was inactive.
With `COc1ccc(OC)c(CNCC(O)c2cc(C(F)(F)F)cc(C(F)(F)F)c2)c1` (centres undefined), the growth inhibition in experiment [1] is 100% (active); in experiment [4], 92% (active). Also, the inhibition in experiment [2] is 7% (inactive); in experiment [3] it was 6% (inactive). The result in experiment [5], in experiment [6], in experiment [7] and in experiment [8] was inactive.

The record behind these values is PubChem BioAssay.
